“And” between values parts separate entries of the source, which are not always exact repeats. Equal entries are not always repeated. Inconclusive results are not listed. A structure can be active in one record and inactive in another. The source made the active and inactive calls. Unless noted, the call rests on the fitted dose curve; in most records, active means well fitted curve in the direction sought with a large enough effect in the repeat runs; inconclusive means weak or mixed curves; inactive means no such curve, though single readings can be large; an effect the other way counts as inactive or inconclusive.

Assay [1] is described as follows: qHTS assay to identify small molecule agonists of the hypoxia (HIF-1) signaling pathway - cell viability counter screen (AID 1224844; calls by dose curve; further: nearly all actives have a fitted effect of over 50% in size; further: potency means the concentration at half of the fitted maximal effect). The procedure, abridged:
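Cytotoxicity measured by CellTiter-Glo ATP luminescence in the wells also read for beta-lactamase signal. Cells were HRE-bla ME-180 (2,000/well, 0.5% dialyzed FBS), exposed to compounds for 17 h at 37C.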
Background: In qHTS, concentration-response curves come from the screen itself.

Assay [2] is described as follows: qHTS assay to identify small molecule agonists of H2AX (AID 1224845; active means well fitted activation curve with a large enough effect in the signal ratio in the repeat runs, not every such curve was filed as active; the % refers to the signal ratio). Summed up:
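Wild-type CHO-K1 cells plated overnight, then exposed 3 hr at 37C to compounds at 15 concentrations (0.76% DMSO). Lysed, then HTRF anti-pH2AX(S139)-cryptate/anti-H2AX-d2 detection after 24 hr at room temperature; emissions 665 and 620 nm.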

Assay [3] is described as follows: qHTS assay to identify small molecule agonists of the hypoxia (HIF-1) signaling pathway (AID 1224846; active means well fitted activation curve with a large enough effect in the signal ratio in the repeat runs, not every such curve was filed as active; the % refers to the signal ratio). Summed up:
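Compounds added to ME-180 cells carrying hypoxia-response-element beta-lactamase reporter (0.5% dialyzed FBS, 5 h preplating), 17 h at 37C; agonist activity detected by CCF4-AM B/G FRET read-out.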

A short description of assay [4]: qHTS assay to identify small molecule agonists of H2AX - cell viability counter screen (AID 1224847; calls by dose curve; further: top concentration of the series differs between compounds; nearly all actives have a fitted effect of over 30% in size). The procedure, abridged: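 Cytotoxicity counter screen in wild-type CHO-K1 cells: a 3 hr compound treatment at 37C across 15 concentrations, followed by CellTiter-Glo luminescence to gauge viable cells.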
Assay [5] can be described thus: qHTS assay to identify small molecule antagonists of the estrogen related receptor (ERR) signaling pathway from Tox21 library (AID 1224848). Further: nearly all actives have a fitted effect of over 50% in size. The procedure, abridged:
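Tox21 10K compounds in DMSO tested for ERR pathway antagonism in NTP's ERR cell line; 18 h, 37 C exposure; ONE-Glo luminescence.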

The nature of assay [6]: qHTS assay to identify small molecule agonists of the estrogen related receptor (ERR) signaling pathway from Tox21 library (AID 1224849; calls by dose curve; further: nearly all actives have a fitted effect of over 15% in size). Particulars: ERR reporter cell line, ONE-Glo luciferase, 18 h; at 92.4 µM (top of the series). Summed up: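 Luminescent agonist read-out (One-Glo, 30-minute room-temperature incubation) following 18-hour compound treatment at 37 C of the ERR cell line, which had been plated 6 hours before dosing.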

Assay [7] can be described thus: qHTS RealTime-Glo MT Cell Viability Assay in HepG2 cells - 24 hour (AID 1224867). Further: nearly all actives have a fitted effect of over 50% in size. Summed up: (§1)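 HepG2 cells were seeded at 600 cells/well together with NanoLuc luciferase and a cell-permeant prosubstrate, preincubated 5 h at 37 C/5% CO2, then pin-dosed with compounds in DMSO. Nonlytic luminescence from viable cells was read at each time point.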
Assay [8] can be described thus: qHTS RealTime-Glo MT Cell Viability Assay in HEK293 cells - 32 hour (AID 1224868). Further: top concentration of the series differs between compounds; nearly all actives have a fitted effect of over 50% in size. The procedure, abridged: (§2)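 HEK293 cells were seeded at 600 cells/well together with NanoLuc luciferase and cell-permeant prosubstrate, preincubated 5 h at 37 C/5% CO2, then given compound in DMSO by pintool. Luminescence from viable-cell prosubstrate reduction was read repeatedly over 40 h.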

Assay [9] can be described thus: A CellTox Green Cytotoxicity Assay to monitor cytotoxicity in HEK293 cells - 0 hour (AID 1224869). Further: nearly all actives have a fitted effect of over 50% in size. Summed up: (§3)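 Fluorescence from a DNA-binding dye excluded by viable cells was measured repeatedly in the same HEK293 wells (600 cells/well) during continuous compound exposure at 37 C. Each assay gives one read point: 0, 8, 16, 24, 32 or 40 h.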
Assay [10] is described as follows: A CellTox Green Cytotoxicity Assay to monitor cytotoxicity in HEK293 cells - 40 hour (AID 1224871). Further: nearly all actives have a fitted effect of over 45% in size. Further: potency means the concentration at half of the fitted maximal effect. Summed up:
as §3

Assay [11] in a line: qHTS RealTime-Glo MT Cell Viability Assay in HepG2 cells - 8 hour (AID 1224873). Further: nearly all actives have a fitted effect of over 55% in size. Summed up:
(§4)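 HepG2 cells mixed with RealTime-Glo MT reagents (NanoLuc plus cell-permeant prosubstrate) were seeded at 600 cells/well, incubated 5 h at 37 C/5% CO2, then pinned with compounds in DMSO; nonlytic luminescence tracked viability during 40 h treatment.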

Assay [12] can be described thus: qHTS RealTime-Glo MT Cell Viability Assay in HEK293 cells - 40 hour (AID 1224874). Further: nearly all actives have a fitted effect of over 50% in size. The conditions noted are these: RealTime-Glo luminescence; max response: stronger effect = lower value. Summed up: (§5)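 Luminescence, which tracks viable cell number through reduction of the prosubstrate to a NanoLuc substrate, was read over continuous 37 C culture. Cells (600/well) were premixed with reagent and rested 5 h before 23 nL of compound in DMSO was pinned.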

The nature of assay [13]: A CellTox Green Cytotoxicity Assay to monitor cytotoxicity in HEK293 cells - 24 hour (AID 1224875). Further: nearly all actives have a fitted effect of over 45% in size. Summed up:
as §3

Assay [14] can be described thus: A CellTox Green Cytotoxicity Assay to monitor cytotoxicity in HepG2 cells - 16 hour (AID 1224876). Further: nearly all actives have a fitted effect of over 45% in size. Further: potency means the concentration at half of the fitted maximal effect. Summed up: (§6)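 Real-time cytotoxicity: fluorescence of a cell-impermeant cyanine dye binding DNA of dead HepG2 cells, measured repeatedly (0–40 h) during compound exposure at 37 C. Cells seeded 600/well with reagent, dosed after 5 h.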
Assay [15] can be described thus: qHTS RealTime-Glo MT Cell Viability Assay in HepG2 cells - 32 hour (AID 1224877). Further: nearly all actives have a fitted effect of over 55% in size. The procedure, abridged: as §1
The nature of assay [16]: qHTS RealTime-Glo MT Cell Viability Assay in HEK293 cells - 0 hour (AID 1224880). Further: top concentration of the series differs between compounds; nearly all actives have a fitted effect of over 45% in size. The procedure, abridged: as §5
Assay [17] is described as follows: qHTS RealTime-Glo MT Cell Viability Assay in HEK293 cells - 16 hour (AID 1224872). The procedure, abridged:
as §2

The nature of assay [18]: A CellTox Green Cytotoxicity Assay to monitor cytotoxicity in HepG2 cells - 24 hour (AID 1224878). Further: nearly all actives have a fitted effect of over 45% in size. Further: potency means the concentration at half of the fitted maximal effect. Summed up: as §6
A short description of assay [19]: A CellTox Green Cytotoxicity Assay to monitor cytotoxicity in HepG2 cells - 40 hour (AID 1224879). Further: nearly all actives have a fitted effect of over 40% in size. Further: potency means the concentration at half of the fitted maximal effect. The procedure, abridged:
as §6

Assay [20] can be described thus: qHTS RealTime-Glo MT Cell Viability Assay in HepG2 cells - 40 hour (AID 1224870). Further: nearly all actives have a fitted effect of over 50% in size. Summed up: as §4
On the % scale 0 is the no-effect control and ±100 the full control effect.

Take `O=C1Nc2ccc(Cl)cc2C(c2ccccc2)=NC1O` (stereo not given): the Potency result in assay [1], in assay [2], in assay [4], in [5], in assay [7] and in assay [8] was “inactive” throughout. The Potency entry in assay [9], in [10], in assay [11], in [13], in assay [14] and in assay [15] was “inactive” in each case. The Potency result in assay [16] is “inactive”. For the same compound, the compound was classed as inactive in assay [3]. The activity change, positive = activation in assay [6] is -20.3% (inactive) and -12.2% (inactive). Also, the max response in [12] is -19.7% (inactive).
Turning to `O=S(=O)(O)C(F)(F)C(F)(F)C(F)(F)C(F)(F)C(F)(F)C(F)(F)C(F)(F)C(F)(F)F`, the Potency was 33 µM (active) and 49 µM (active) and 12.3 µM (active) in assay [1]; 33 µM (active) and inactive and 21.9 µM (active) in assay [10]; 18.6 µM (active) and inactive in [14]; 18.6 µM (active) and inactive in assay [18]; 16.5 µM (active) and inactive in assay [19]. Further, the Potency result in assay [2], in assay [4], in [5], in assay [7], in assay [8] and in assay [9] was “inactive” throughout. Besides, the Potency result in assay [17], in assay [11], in [15] and in assay [16] was “inactive” each time. Further, in [3], the call was inactive. In addition, the activity change, positive = activation in assay [6] was -7.99% (inactive) and -0.0044% (inactive) and -21.1% (inactive). Besides, in assay [12], the max response was -24.5% (inactive) and 0.151% (inactive).
Regarding `CCOP(=O)(OCC)OCC`, the Potency result in [1], in assay [2], in assay [4], in [5], in [7] and in [8] was “inactive” throughout. In addition, the Potency result in [9], in [20], in [10], in [17], in [11] and in assay [13] was “inactive” throughout. Besides, the Potency entry in assay [14], in assay [15] and in assay [16] was “inactive” in each case. Also, in assay [3], the compound was called inactive. Further, the activity change, positive = activation in assay [6] is -7.79% (inactive) and 1.86% (inactive). Besides, in [12], the max response is 0.385% (inactive) and 0.0295% (inactive).
With `N#CCCCCC#N`, the Potency result in assay [1], in assay [2], in assay [4], in [5], in [7] and in [8] was “inactive” in each case. Also, the Potency result in assay [9], in [10], in assay [17], in [13], in [14] and in [15] was “inactive” in each case. Also, the Potency result in [19] and in assay [16] was “inactive” each time. In assay [3], the outcome was inactive. For the same compound, the activity change, positive = activation in [6] is 8.89% (inactive) and 3.44% (inactive). In addition, the max response in assay [12] is 1.71% (inactive) and 10.7% (inactive).
With `Nc1ccc2ccccc2c1`, the Potency result in assay [1], in [2], in assay [4], in assay [5], in assay [7] and in [8] was “inactive” each time. The Potency entry in assay [9], in assay [10], in [17], in assay [11], in assay [13] and in assay [14] was “inactive” each time. Besides, the Potency entry in assay [15], in assay [18] and in assay [16] was “inactive” in each case. The compound was called inactive in [3]. Besides, the activity change, positive = activation in assay [6] is 30.3% (active). The max response in assay [12] is 5% (inactive).
As to `S=c1[nH]c2ccccc2[nH]1`, the Potency entry in assay [1], in [2], in [4], in assay [5], in assay [7] and in assay [8] was “inactive” in each case. The Potency entry in [9], in assay [20], in assay [10], in assay [17], in [13] and in [15] was “inactive” throughout. Further, in assay [16], the Potency result was “inactive”. Moreover, the result in assay [3] was inactive. Also, the activity change, positive = activation in assay [6] is -4.19% (inactive) and 0.256% (inactive). The max response in [12] is 4.47% (inactive) and 4.64% (inactive). Also, the Potency result in [14] was “inactive and 21.9 µM (active)”; in [19], “inactive and 21.9 µM (active)”.
